Sampled rows, rich in hits. Any-hit rate of the full collection: about 2.4%.
PINK1 expr mod: A Quantitative High throughput Screen to Identify Chemical Modulators of PINK1 Expression; PINK1 immunofluorescence, high-content cytometry, 24 h; actives 0.2% (n = 410,000); Potency, µM (titrated, usually from 76.6 µM), inactives show at the top dose activation (PINK1 increase), actives largely listed as activators; AID 624263, 2012; active = well fitted activation curve with a large enough effect; inconclusive = small, poorly fitted or top-dose-only effect; cell line not stated here; note: % of control where 0% means no effect; nearly all actives have a fitted effect of over 65% in size
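PINK1 protein, normally rapidly degraded, was detected by immunofluorescence after 24 hour compound treatment of a stable cell line. Titration data (5 concentrations) came from laser-scanning cytometry, with CCCP-treated wells as controls.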
A549 viability: Nrf2 qHTS screen for inhibitors: counterscreen for cytotoxicity; Potency, µM (top dose mostly 46 µM), without a hit: top-dose activity change, negative = cytotoxicity, hits mostly inhibitors; A549 ARE-Fluc cells, CellTiter-Fluor viability, 18-24 h; AID 504648, 2011; actives 0.16% (n = 390,000); note: % is set by controls: 0 for no effect and ±100 for the full control effect
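A549 ARE_Fluc cells in 5% FBS OPTI-MEM were exposed to compounds in concentration-response for 18-24 h at 37 deg C. Viability was read by CellTiter-Fluor fluorescence (Ex 405/Em 525) after 30 min, before the luciferase read.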
Nrf2 activator: qHTS of Nrf2 Activators. AREc32 ARE-luciferase reporter (MCF7-derived line), luminescence, 24 h. Potency, µM (top dose mostly 46.1 µM), without a hit: at the top dose activation, usual class: activators. actives 0.31% (n = 410,000); note: % of control where 0% means no effect; nearly all actives have a fitted effect of over 65% in size
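Luciferase luminescence (Steady-Glo, 30 min at room temperature) served as the read-out of ARE activation in AREc32 cells treated with compounds for 24 hr at 37 deg C.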
Nrf2 block: Nrf2 qHTS screen for inhibitors; Potency, µM (top dose mostly 46 µM), inactives show at the highest dose activity change, negative = inhibition, actives largely listed as inhibitors; AID 504444, 2011; A549 ARE-Fluc reporter, luciferase luminescence, 18-24 h; actives 2.1% (n = 360,000); note: % is set by controls: 0 for no effect and ±100 for the full control effect; nearly all actives have a fitted effect of over 60% in size
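Two sequential reads on A549 ARE_Fluc cells exposed to compound for 18-24 h: a CellTiter-Fluor fluorescence read for viability, then a luciferase luminescence read for Nrf2/ARE activity.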
Epigenetic reg: Quantitative High-Throughput Screen for Regulators of Epigenetic Control; Potency, µM (series often up to 53.9 µM), without a hit: top-dose GFP activation, actives largely listed as activators; actives 0.2% (n = 280,000); murine LDR cells, GFP reporter derepression, 30 h; note: % of control where 0% means no effect; nearly all actives have a fitted effect of over 60% in size
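Murine LDR cells bearing a silenced CMV-driven GFP reporter were exposed to compound for 30 h at 37 C. After PBS washes, GFP-positive cells (20-120 um objects) counted by laser-scanning microplate cytometry.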
An asterisk follows results filed as active; ? = inconclusive; · = no result given; ! = not active in a repeat; [ ] = dose if it differs, or a comment. Unless noted, calls come from the whole dose curve; as a rule, active = well fitted curve in the direction sought with a large enough effect; inconclusive = small, poorly fitted or top-dose-only effect, or another doubt; inactive = no such curve, though single readings can be large; an effect the other way counts as inactive or inconclusive. Potency is the fitted concentration of half-maximal effect.

SMILES	PINK1 expr mod	A549 viability	Nrf2 activator	Nrf2 block	Epigenetic reg
COc1ccc(C(=O)NC(=S)Nc2ccc3c4c(cccc24)CC3)cc1OC	1%	-16%	-1%	7.3µM*	-1%
COc1ccccc1NC(=O)c1ccc(S(=O)(=O)N2CCC(C)CC2)cc1	2%	0%	-1%	8.2µM*	·
CCN(Cc1ccccc1)S(=O)(=O)c1ccc2[nH]c3c(c2c1)CCCCC3	?	?	3%	?	-1%
CCN(CCc1ccccc1)c1ccc2c(c1)C1CC2CCN1C(=O)OCc1ccccc1 (stereo unspecified)	2%	-6%	-1%	27%	·
O=C(NCC(c1ccco1)N1CCCCC1)c1ccc(NS(=O)(=O)c2ccc(F)cc2)cc1 (stereo unspecified)	6%	-9%	1%	2%	·
CCN(CC)c1ccc(/C=N/Nc2nc3ccccc3[nH]2)c(O)c1	?	?	14%	26µM*	?
CS(=O)(=O)N(Cc1ccccc1)c1ccc(C(=O)Nc2cccnc2)cc1	·	2%	1%	-1%	0%
COc1ccccc1NS(=O)(=O)c1ccc2oc(SCc3ccc(C#N)cc3)nc2c1	-1%	-12%	10%	16µM*	-2%
COc1cc(-c2cc(C)c3cccc(OC)c3n2)cc2c1OCCN(C(=O)CCn1nc(C)cc1C)C2	0%	·	·	·	·
O=C(/C=C/c1ccco1)NCCc1ccc(F)cc1	-2%	-12%	14µM*	?	·
COc1cccc(C2c3c(ncn(-c4ccccc4OC)c3=N)Oc3ccc4ccccc4c32)c1 (stereo unspecified)	·	?	·	-26%	·
CCCCC(CC)CNC(=O)c1ccc(Cn2c(=O)[nH]c3cc(OC)c(OC)cc3c2=O)cc1 (stereo unspecified)	0%	?	-1%	-6%[9.27 µM]	1%
CCN(CC(=O)Nc1ccc(OC)cc1)C(=O)c1cccc(S(=O)(=O)N2CCN(c3ccccc3)CC2)c1	0%	·	1%	·	·
CCOC(=O)OCC1OC(c2ccccc2)C=CC1Oc1ccc2oc(=O)cc(C)c2c1 (stereo unspecified)	·	·	·	·	14%[10.1 µM]
COc1cc(C2=N/C(=C\c3ccccc3)C(=O)O2)cc(OC)c1OC	·	·	·	·	1%
CCOC(=O)c1cc(-c2ccc(OC)cc2)n(CCC(=O)NC2CCCCC2)c1C	2%	-10%	5%	·	-1%
Cc1ccc(-c2nc3cc(NC(=O)C(C)C)ccc3o2)cc1	7%	-5%	3%	?	5%
O=C(c1cc2nc(-c3cccs3)cc(C(F)(F)F)n2n1)N1CCCc2ccccc21	1%	-17%	0%	18µM*	0%
CC(/C=N/n1c(C2CCCCC2)n[nH]c1=S)=C\c1ccccc1	5%	·	-1%	18µM*	-1%
CCN(CC)c1ccc(NC(=O)Cn2cc3c(n2)CCC(C)C3)c(C)c1 (stereo unspecified)	7%	-19%	1%	13µM*	-1%
CC1=CC(=O)N(c2cccc(C(F)(F)F)c2)C1c1ccc(Cl)cc1 (stereo unspecified)	-2%[38.3 µM]	?	0%	23µM*	4%
COc1ccc(OCC(=O)Nc2sc3c(c2C(=O)NCC2CCCO2)CCC3)cc1 (stereo unspecified)	11µM*	-1%[1.84 µM]	0%	-12%	4%
CCc1cccc(NC(=O)c2c(N3CCCC3=O)c3cc(C)ccc3n2C)c1	1%	-17%	3%	?	-2%
Cc1cc2c(N3CCCCC3C)ncnc2s1 (stereo unspecified)	1%	-13%	2%	21µM*	-2%
COc1ccc(CN(C(=O)CSc2nnc(-c3c[nH]c4ccccc34)o2)c2ccc(F)cc2)cc1OC	-1%	?	0%	12µM*	1%
SMILES	PINK1 expr mod	A549 viability	Nrf2 activator	Nrf2 block	Epigenetic reg
COCCn1c(-c2ccc(Br)cc2)csc1=Nc1cccnc1	-1%	-15%	3%	18µM*	9%
Cc1cc(C(=O)OC(C(=O)Nc2cccc(C(F)(F)F)c2)c2ccccc2)c(C)o1 (stereo unspecified)	35µM*	-3%	4%	-17%	0%
Cc1ccccc1OCC(=O)Nc1ccc2c(c1)C(=O)c1ccccc1C2=O	-2%	?	0%	15µM*	0%
Cc1ccc2cccc(NC(=S)NC(=O)c3ccccc3)c2n1	2%	-18%	4µM*	-10%	0%
O=C1CCCC2=C1C1(CCCC1)N=C(Nc1nc3ccccc3n1Cc1ccccc1)N2	·	-6%	·	16µM*	·
O=S1(=O)N=C(Oc2ccccc2F)c2ccccc21	·	1%	·	?	·
CCOC(=O)c1sc(NC(=O)c2ccncc2)c(C#N)c1C	?	?	2%	23µM*	0%
Cc1c(C(=O)NCc2ccccc2)oc2ccc(S(=O)(=O)N3CCC4(CC3)OCCO4)cc12	-1%	1%	3%	21µM*	-3%
CCn1c2ccccc2c2cc(NC(=O)CSc3nnc(C4CC4)n3Cc3ccco3)ccc21	-1%	-12%	4%	18µM*	6%
CCCOc1ccc(C(=O)NNC(=S)NC(=O)c2cccs2)cc1	3%	-19%	14%	7.3µM*	·
Cc1cc(C)c2oc(-c3cccc(NC(=O)c4ccco4)c3)nc2c1	5%	2%	8%	-8%	-2%
CCN1CCN(c2cc(C)c3cc(NC(=O)c4ccc(OC)c(OC)c4)ccc3n2)CC1	3%	16µM*!	6%	16µM*!	4%
NNc1nc(-c2ccccc2)cc(-c2ccccc2)n1	-1%	-3%	-1%	9.2µM*	0%
COc1ccc(CCC(=O)Nc2cccc(S(=O)(=O)N3CCCCCC3)c2)cc1	-2%	-10%	0%	21µM*	·
O=C(NCC1Cc2cccc(-c3cnccn3)c2O1)c1ccc(F)c(Cl)c1 (stereo unspecified)	1%	·	·	·	·
COc1ccc(OC)c(NC(=O)Cc2c(C)n(C(=O)c3ccc(Cl)cc3)c3ccc(OC)cc23)c1	1%	-12%	-1%	23µM*	-1%
CC(=O)Nc1ccc(S(=O)(=O)NCCSCc2c(Cl)cccc2Cl)cc1	2%[38.3 µM]	-21%	0%	15µM*	0%
C=CCC(C)(Nc1ccccc1)C(=O)OCC (stereo unspecified)	·	·	·	·	0%
Cc1ccc(NC(=O)C2CCCN(S(=O)(=O)c3cnc[nH]3)C2)cc1C (stereo unspecified)	-1%	2%	-1%	-13%	-1%
Fc1ccc2[nH]c3c(N4CCN(c5ccccc5)CC4)ncnc3c2c1	6%	?	-2%	13µM*	0%
